Test results from PubChem BioAssay AID1942 (Johns Hopkins Ion Channel Center, 2009).
The whole screen tested about 2,400 compounds, of which about 580 (24%) were called active. The list is a sample of the results. Values without a mark were called inactive.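 How the source made its calls: active means activity change at or above the mean plus 3 SD of buffer wells without dofetilide, per plate; inactive means the rest.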

target: Potassium voltage-gated channel subfamily KQT member 2 (Rattus norvegicus) (UniProt O88943); experiment: KCNQ2 potentiation in CHO cells – cell-based, FluxOR thallium flux, counter-screen for hERG block protector project, confirmation (AID 1942); conditions: FluxOR thallium flux fluorescence, at 10 µM, stronger effect = higher value;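 further: normalized value minus buffer-control mean plus three SD of buffer wells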
Sequence (O88943 whole entry, looked up): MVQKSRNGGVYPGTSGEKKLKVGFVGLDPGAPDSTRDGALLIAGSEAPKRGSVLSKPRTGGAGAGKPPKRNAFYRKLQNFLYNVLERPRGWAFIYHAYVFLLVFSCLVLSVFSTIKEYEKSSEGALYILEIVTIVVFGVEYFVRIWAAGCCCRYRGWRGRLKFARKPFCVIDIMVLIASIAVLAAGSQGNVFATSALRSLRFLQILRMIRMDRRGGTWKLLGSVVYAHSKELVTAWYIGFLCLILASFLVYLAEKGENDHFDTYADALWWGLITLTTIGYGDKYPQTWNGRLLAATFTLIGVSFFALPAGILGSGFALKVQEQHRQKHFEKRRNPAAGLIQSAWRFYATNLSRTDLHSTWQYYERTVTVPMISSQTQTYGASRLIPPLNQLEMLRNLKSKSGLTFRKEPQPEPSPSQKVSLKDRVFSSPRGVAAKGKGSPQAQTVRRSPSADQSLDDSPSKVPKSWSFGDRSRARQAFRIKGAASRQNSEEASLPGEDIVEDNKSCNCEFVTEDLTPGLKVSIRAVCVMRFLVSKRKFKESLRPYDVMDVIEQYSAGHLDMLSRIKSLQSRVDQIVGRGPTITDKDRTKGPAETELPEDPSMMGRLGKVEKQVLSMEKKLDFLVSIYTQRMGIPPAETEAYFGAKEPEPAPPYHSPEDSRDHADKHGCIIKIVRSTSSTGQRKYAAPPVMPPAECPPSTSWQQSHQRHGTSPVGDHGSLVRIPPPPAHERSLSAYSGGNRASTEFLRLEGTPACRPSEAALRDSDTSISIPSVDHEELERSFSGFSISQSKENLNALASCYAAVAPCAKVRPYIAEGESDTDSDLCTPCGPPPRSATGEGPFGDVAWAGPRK

| Structure (SMILES) | activity change, less the hit threshold |
| --- | --- |
| COCC1CCCN(C(=O)c2ccc3oc(C(C)C)nc3c2)C1 (stereo not given) | -11.7% |
| Nc1nonc1-n1nnc(C(=O)N/N=C/c2cccc(Cl)c2Cl)c1CN1CCCC1 | -9.3% |
| Cc1ccc(Nc2nc(C)cs2)cc1 | -9.5% |
| CCC1=NN(C(=O)c2ccc(Cl)cc2)C(O)(c2ccc(C)cc2)C1 (stereo not given) | -12.6% |
| C/C(=N\Nc1nc2ccccc2s1)c1cccs1 | -9.9% |
| Cc1ccc2c(c1)C1CN(C)CCC1N2C(=S)NC(=O)c1ccc(Br)cc1 (stereo not given) | -7% |
| Clc1ccc(Cc2ccccc2)nn1 | -12.9% |
| O=C(Nc1nnc(-c2ccccc2)o1)c1ccc(Cl)cc1 | -17.9% |
| COc1cccc(NC(=O)c2cncs2)c1 | -22.6% |
| Cc1ccc(Cn2nnc3c(=O)n(CC(=O)N4CCCc5ccccc54)cnc32)cc1 | -14.8% |
| CCOc1ccc(NC(=O)C2C(C(=O)O)C3(Cl)C(Cl)=C(Cl)C2(Cl)C3(Cl)Cl)cc1 (stereo not given) | -15.5% |
| COc1cc(/C=C2/OC(=O)c3cc([N+](=O)[O-])ccc32)cc(OC)c1OC | -15.4% |
| O=c1c2cc(Br)ccc2nc(-c2ccc([N+](=O)[O-])cc2)n1O | 43.1% (active) |
| O=C(CCl)NCCN1C(=O)S/C(=C\c2cccnc2)C1=O | -19% |
| CCCc1cc(C(=O)NNC(=S)Nc2cccc(C)c2)cs1 | -16.5% |
| Cc1ccc(-n2ncc3c(SCC(=O)NNC(=O)c4ccco4)ncnc32)cc1 | 4.4% (active) |
| Cc1ccc(-n2ncc3c2CCCC3NC(=O)c2csnn2)cc1C (stereo not given) | -24.7% |
| CCOC(=O)N1CCN(C(=O)CSc2nc3c([nH]c4ccccc43)c(=O)n2CC)CC1 | -17.8% |
| CC(C)c1nc2sc3c(=S)nc[nH]c3c2c2c1CCC2 | 14.2% (active) |
| COc1cc(Br)cc(/C=N/NC(=O)Cc2ccccc2)c1O | -9.1% |
| COc1cccc(C(=O)NNC(=O)C(=O)Nc2cccc3ccccc23)c1 | 59.7% (active) |
| CCn1cc(C(=O)NCCN(C)C)c(=O)c2cc(F)c(N3CCN(C)CC3)cc21 | -23.9% |
| CC(C)(C)C(=O)NC(=S)N1CCOCC1 | -8% |
| CC(C)(C)OC(=O)C(Cl)(C(=O)OC(C)(C)C)c1ccc2nnnn2n1 | -14.5% |
| CCCOc1ccc(C(=O)NNC(=S)NC(=O)c2cccs2)cc1 | -34.1% |

| Structure (SMILES) | activity change, less the hit threshold |
| --- | --- |
| COC(=O)c1c(NS(=O)(=O)Cc2ccccc2)sc2c1CCCC2 | 42.1% (active) |
| CCOC(=O)c1c(NS(=O)(=O)c2ccc(Br)cc2)sc2c1CCC2 | 5.6% (active) |
| O=C1CN(C(=O)COc2ccccc2F)c2ccccc2N1 | -18.7% |
| Cc1ccc(/C=N/NC(=O)c2cc(C)oc2C)o1 | -17.8% |
| O=c1c2cc(Br)ccc2nc(-c2cccc(Cl)c2)n1O | 111% (active) |
| CCCCn1nc(NC(=O)COC)c2cc3ccc(C)cc3nc21 | -8.8% |
| CC1CC(C)CN(CCCNC(=O)Cc2c(C(=O)O)[nH]c3ccccc23)C1 (stereo not given) | -14.9% |
| CCn1c(O)c(N=NC2=NC(=O)CS2)c2ccccc21 | -5.8% |
| CC(NC(=O)NC1CCCCC1)c1ccc2c(c1)OCO2 (stereo not given) | 51% (active) |
| COc1cccc2sc(Nc3nnc(-c4ccccc4Cl)o3)nc12 | 9.4% (active) |
| Cc1ccc(C(C)NC(=O)c2cccs2)cc1C (stereo not given) | 4% (active) |
| Cc1ccc(-c2onc3ccc(Cl)cc23)cc1 | -16.5% |
| COc1cc(C2NC(=O)NC(O)(C(F)(F)F)C2C(C)=O)cc(OC)c1OC (stereo not given) | -20.3% |
| CCOC(=O)c1sc2nc(Cc3ccc(Cl)cc3)[nH]c(=S)c2c1C | -4.8% |
| COCc1cc(C)nc(OCC(=O)N/N=C/c2ccc(-c3cc([N+](=O)[O-])ccc3Cl)o2)c1C#N | -8.1% |
| Cc1nn(C)c(C(=O)NC(=S)Nc2ccc([N+](=O)[O-])cc2)c1Cl | 7.5% (active) |
| CCOc1ccc(S(=O)(=O)N2CCN(Cc3ccc4c(c3)OCO4)CC2)cc1C | -28.7% |
| O=S(=O)(c1ccc(F)cc1)N1CCN(c2ccc(F)cc2)CC1 | -13.8% |
| S=c1[nH]nc(-c2ccco2)n1/N=C/C(Cl)=C/c1ccccc1 | -17.6% |
| O=C(O)C1C2CCC(O2)C1C(=O)Nc1ccc(F)c(Cl)c1 (stereo not given) | -21% |
| Cc1ccc(Cl)cc1NC(=S)N/N=C/c1cccc2ccccc12 | -24.4% |
| CC(C)(C)OC(=O)N1CCC2(CC1)Oc1ccc(Cl)cc1C(=O)C21CC(c2ccc(Cl)cc2)=NO1 (stereo not given) | -20.7% |
| CN(Cc1ccccc1)C(=S)NC(=O)c1cccs1 | 7.6% (active) |
| CCn1c(O)c(N=NC2=NC(=O)CS2)c2cc(C)ccc21 | -10.5% |
| CC(C)[C@H](NC(=O)OC(C)(C)C)C(=O)NCC1CCC(C(=O)N[C@@H](Cc2ccccc2)C(=O)O)CC1 (stereo not given in full) | -10.4% |

| Structure (SMILES) | activity change, less the hit threshold |
| --- | --- |
| Cc1snnc1C(=O)NC(=S)Nc1ccccc1 | 30.3% (active) |
| Cc1cccc(OCC(=O)NC2CCCc3ccccc32)c1C (stereo not given) | -34.2% |
| COc1ccc(C(=O)NC(=S)N2CCC(C)CC2)cc1Br | 51% (active) |
| COc1ccccc1C1C(C(=O)c2ccc(C)o2)=C(O)C(=O)N1c1cc(C)on1 (stereo not given) | -9.3% |
| Cn1c(O)c(N=NC(=S)Nc2ccccc2F)c2cc(S(=O)(=O)N3CCOCC3)ccc21 | -19.7% |
| COc1ccc(-c2nc(=S)c3ccc4ccccc4c3[nH]2)cc1 | 51.5% (active) |
| CCOC(=O)C1=C(Cn2cnc3ccccc32)NC(=O)NC1c1cc(C)ccc1C (stereo not given) | -19.4% |
| CN1N=C(C(=O)N2CCc3c([nH]c4ccccc34)C2c2c(F)cccc2Cl)CCC1=O (stereo not given) | -22.4% |
| O=C(CCN1C(=O)/C(=C/c2cccs2)SC1=S)Nc1cccc(C(=O)O)c1 | -22.7% |
| C=CCc1cc(Cl)ccc1OCCOCCN(C)C | -18.7% |
| CCC1CCCCN1C(=S)NC(=O)c1ccc([N+](=O)[O-])cc1 (stereo not given) | 32.5% (active) |
| Cc1ccc(C(=O)CC(=O)c2cccc(F)c2)c(O)c1 | -14.8% |
| CCOC(=O)c1nnn(CC(=O)Nc2ccccc2OC)c1C(=O)OCC | -15.8% |
| C=C(C)Cc1c(C)nc(-c2ccccc2)[nH]c1=O | -12.3% |
| Cc1ccc(C)c(NC(=O)CCN2C(=O)[C@@H]3Cc4ccccc4CN3C2=O)c1 | -23.4% |
| CCC(NS(=O)(=O)c1cn(C)nc1C)c1ccccc1 (stereo not given) | -7.9% |
| CCOc1ccc2nc(/N=C/c3c(C)[nH]n(-c4ccccc4)c3=O)sc2c1 | 109% (active) |
| COc1cc(NC(=O)CSc2ncnc3sc4c(c23)CCC(C)C4)c(C(=O)O)cc1OC (stereo not given) | 89.6% (active) |
| Cc1cc(C)cc(NC(=O)N2CCCC2C(=O)Nc2ccc(-n3cnnn3)c(C)c2)c1 (stereo not given) | -19% |
| Nn1c(SCC(=O)Nc2ccccc2F)nnc1C1CCCCC1 | -10.5% |
| Cc1ccc(-c2nc3ccccc3c(=O)n2O)cc1 | 6.3% (active) |
| CCc1ccc(C(C)NC(=O)c2ccc(F)cc2)cc1 (stereo not given) | 21.6% (active) |
| C/C(=N\Nc1nc(C)c(C)s1)c1ccc([N+](=O)[O-])cc1 | 17% (active) |
| O=C(Nc1nc(=O)c2ccccc2s1)c1ccc(Cl)cc1 | -5.6% |
| Cc1cc(OCCN2CCCCCC2)ccc1[N+](=O)[O-] | -19.9% |

| Structure (SMILES) | activity change, less the hit threshold |
| --- | --- |
| CCNC(=O)NC1c2ccccc2CSc2ccccc21 (stereo not given) | -20.6% |
| Nc1nonc1C(=O)N1CCCC1 | -21% |
| Cc1cc(=O)oc2cc(OCC(=O)OCC(=O)NC(C)C)ccc12 | -16.8% |
| S=c1[nH]nc(-c2ccc(Cl)cc2)n1Cc1ccccc1 | -30.3% |
| O=C1c2ccccc2NC(c2ccc(Br)s2)N1O (stereo not given) | 70.9% (active) |
| Cn1cc(/C=N/n2cnc3scc(-c4ccc(Cl)cc4)c3c2=O)c2ccccc21 | -18.8% |
| O=C(OCCNc1ccc(C(F)(F)F)cc1[N+](=O)[O-])c1cc2ccccc2oc1=O | -14.3% |
| O=C(Nc1ccccc1)OCCCCCOC(=O)Nc1ccccc1 | -18.2% |
| COc1nnc(-c2ccc(C)c(S(=O)(=O)NC(C)(C)CO)c2)c2ccccc12 | -9.1% |
| O=C(O)CCCNC(=O)c1nn(Cc2ccccc2)c(=O)c2ccccc12 | -5.2% |
| Brc1ccc(Nc2nc(-c3cccnc3)cs2)cc1 | -11.1% |
| COc1ccc(CN(Cc2cccnc2)C(=S)NCCc2ccccc2)cc1OC | -13.1% |
| CC(=O)Oc1c(-c2ccc(Br)o2)oc2ccccc2c1=O | 99.4% (active) |
| COc1cc(NC(=O)c2ccccc2OCc2ccccc2)cc(OC)c1OC | -26.8% |
| Cc1ccc(C(=O)NC(C)c2ccc(C)c(C)c2)s1 (stereo not given) | 24.3% (active) |
| Clc1cccc(OCCCN2CCCC2)c1Cl | -9.5% |
| CC(C)CN1C(=O)/C(=C/c2ccco2)NC1=S | -20.7% |
| O=C1NC(=S)S/C1=C\c1ccc2ccccc2c1 | 53.3% (active) |
| CN(C(=S)NC(=O)c1ccc(Cl)cc1)C1CCCCC1 | 4.8% (active) |
| Cc1cccc(C)c1NC(=S)NC(=O)c1ccc(Br)o1 | 66.5% (active) |
| Cc1ccc(C)c(NC(=O)C2C3CCCC2C3c2ccccc2)c1 (stereo not given) | -4.2% |
| O=C(NCc1cccnc1)c1ccc(NS(=O)(=O)c2ccc(F)cc2)cc1 | -4.9% |
| O=C(COc1ccc2ccccc2c1Br)Nc1cccnc1 | -22.1% |
| COc1cccc2cc(-c3nc4ccccc4[nH]3)c(=O)oc12 | -23.9% |
| S=c1[nH]cnc2scc(-c3ccc(Cl)cc3)c12 | 18.2% (active) |
